# Measurements reported in PubChem BioAssay AID1159580 (chemical genetic matrix, 2015).
# About 2,000 (36%) of roughly 5,500 compounds were called active. Roughly 18% stayed inconclusive and do not appear here. The list shows a part of the results. Unmarked numbers belong to inactive results. Rule as the data show it: active = normalized growth mostly below about 0.91 (no sharp cut-off); inconclusive = no clear call, values can overlap the other calls; inactive = mostly above about 0.92.
# Experiment: chemical genetic growth profiling, strain panel (AID 1159580);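 also: tested at 20 µM; growth read once vehicle control cultures reached saturation at 30 °C; 1 = growth at the plate median or of vehicle wells; lower values mean less growth of the strain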
# Conditions: growth OD
# [1] = S. cerevisiae deletion strains, locus YAL040C, strain CLN3, hits give low values
# [2] = S. cerevisiae deletion strains, locus YCL061C, strain MRC1 (second series), hits give low values
# [3] = S. cerevisiae deletion strains, locus YDR150W, strain NUM1, hits give low values
# [4] = S. cerevisiae deletion strains, locus YDR363W, strain ESC2, hits give low values
# [5] = S. cerevisiae deletion strains, locus YER002W, strain NOP16, hits give low values
# [6] = S. cerevisiae deletion strains, locus YGR229C, strain SMI1, hits give low values
# [7] = S. cerevisiae deletion strains, locus YJR075W, strain HOC1, hits give low values
# [8] = S. cerevisiae deletion strains, locus YMR263W, strain SAP30, hits give low values
# [9] = S. cerevisiae deletion strains, locus YMR307W, strain GAS1, hits give low values
# [10] = S. cerevisiae deletion strains, locus YNL128W, strain TEP1, hits give low values
# [11] = S. cerevisiae deletion strains, locus YNL175C, strain NOP13, hits give low values
# [12] = S. cerevisiae deletion strains, locus YNL197C, strain WHI3, hits give low values
# [13] = S. cerevisiae deletion strains, locus YNL224C, strain SQS1, hits give low values
# [14] = S. cerevisiae deletion strains, locus YNL322C, strain KRE1, hits give low values
# [15] = S. cerevisiae deletion strains, locus YOR083W, strain WHI5 (second series), hits give low values
# [16] = S. cerevisiae deletion strains, locus YPL241C, strain CIN2, hits give low values
# [17] = S. cerevisiae deletion strains, locus YPL055C, strain LGE1, hits give low values
# [18] = S. cerevisiae deletion strains, locus YNL153C, strain GIM3, hits give low values
# [19] = S. cerevisiae deletion strains, locus YAL013W, strain DEP1, hits give low values
# [20] = S. cerevisiae deletion strains, locus YGR078C, strain PAC10, hits give low values
smiles,measurement,setting,value
CCCN1CCOC2c3cc(O)ccc3OCC21 (stereo not given),normalized growth,[1],0.983
same,normalized growth,[2],0.993
same,normalized growth,[3],0.988
same,normalized growth,[4],0.96
same,normalized growth,[5],1
same,normalized growth,[6],1.03
same,normalized growth,[7],1.01
same,normalized growth,[8],1
same,normalized growth,[9],1.02
same,normalized growth,[10],0.993
same,normalized growth,[11],0.984
same,normalized growth,[12],0.975
same,normalized growth,[13],1
same,normalized growth,[14],0.994
same,normalized growth,[15],0.983
same,normalized growth,[16],0.998
CCCN1CCc2cc(O)cc3c2[C@H]1Cc1ccc(O)c(O)c1-3,normalized growth,[1],1.03
same,normalized growth,[2],0.779 (active)
same,normalized growth,[4],0.922
same,normalized growth,[5],1.01
same,normalized growth,[9],0.771 (active)
same,normalized growth,[11],1.01
same,normalized growth,[12],0.983
same,normalized growth,[13],1.01
same,normalized growth,[14],0.654 (active)
same,normalized growth,[15],0.926
same,normalized growth,[17],0.553 (active)
CCCN1CC[C@@H]2c3cc(O)ccc3CC[C@@H]21,normalized growth,[1],1.02
same,normalized growth,[2],1.01
same,normalized growth,[4],1.01
same,normalized growth,[5],1.01
same,normalized growth,[9],1
same,normalized growth,[18],1.04
same,normalized growth,[11],1.01
same,normalized growth,[12],1.01
same,normalized growth,[13],1.02
same,normalized growth,[14],1.01
same,normalized growth,[15],1.01
CN1CCc2cc(O)cc3c2[C@H]1Cc1ccc(O)c(O)c1-3,normalized growth,[19],0.844 (active)
same,normalized growth,[1],1.06
same,normalized growth,[2],0.794 (active)
same,normalized growth,[4],0.927
same,normalized growth,[5],1
same,normalized growth,[20],0.946
same,normalized growth,[7],0.492 (active)
same,normalized growth,[9],0.798 (active)
same,normalized growth,[18],0.902
same,normalized growth,[11],0.994
same,normalized growth,[12],1.02
same,normalized growth,[13],1.03
same,normalized growth,[14],0.786 (active)
same,normalized growth,[15],0.912
same,normalized growth,[17],0.575 (active)
same,normalized growth,[16],0.876 (active)
COc1cc2c3cc1Oc1cc(ccc1O)OC1c4c(cc(OC)c(O)c4Oc4ccc(cc4)CC3N(C)CC2)CCN1C (stereo not given),normalized growth,[19],0.992
same,normalized growth,"S. cerevisiae deletion strains, locus YBR021W, strain FUR4, hits give low values",0.971
same,normalized growth,"S. cerevisiae deletion strains, locus YBR229C, strain ROT2, hits give low values",0.993
same,normalized growth,"S. cerevisiae deletion strains, locus YCL029C, strain bik1, hits give low values",0.967
same,normalized growth,"S. cerevisiae deletion strains, locus YDL035C, strain GPR1, hits give low values",0.978
same,normalized growth,"S. cerevisiae deletion strains, locus YDL074C, strain BRE1, hits give low values",1.02
same,normalized growth,"S. cerevisiae deletion strains, locus YDL101C, strain DUN1, hits give low values",0.993
same,normalized growth,"S. cerevisiae deletion strains, locus YDL134C, strain PPH21, hits give low values",0.996
same,normalized growth,"S. cerevisiae deletion strains, locus YDL185W, strain tfp1, hits give low values",0.966
same,normalized growth,"S. cerevisiae deletion strains, locus YDL192W, strain arf1, hits give low values",0.981
same,normalized growth,"S. cerevisiae deletion strains, locus YDR101C, strain arx1, hits give low values",0.983
same,normalized growth,[3],0.995
same,normalized growth,"S. cerevisiae deletion strains, locus YDR162C, strain NBP2, hits give low values",1.01
same,normalized growth,"S. cerevisiae deletion strains, locus YDR318W, strain mcm21, hits give low values",0.965
same,normalized growth,"S. cerevisiae deletion strains, locus YDR388W, hits give low values",0.989
same,normalized growth,"S. cerevisiae deletion strains, locus YDR502C, strain sam2, hits give low values",0.984
same,normalized growth,"S. cerevisiae deletion strains, locus YEL061C, strain CIN8, hits give low values",0.985
same,normalized growth,"S. cerevisiae deletion strains, locus YER110C, hits give low values",0.966
same,normalized growth,"S. cerevisiae deletion strains, locus YER155C, strain BEM2, hits give low values",0.999
same,normalized growth,"S. cerevisiae deletion strains, locus YER167W, strain BCK2, hits give low values",0.958
same,normalized growth,"S. cerevisiae deletion strains, locus YGL078C, strain dbp3, hits give low values",0.979
same,normalized growth,"S. cerevisiae deletion strains, locus YGL086W, strain mad1, hits give low values",0.963
same,normalized growth,"S. cerevisiae deletion strains, locus YGL248W, strain PDE1, hits give low values",0.999
same,normalized growth,[20],1.02
same,normalized growth,"S. cerevisiae deletion strains, locus YGR135W, strain pre9, hits give low values",0.991
same,normalized growth,[6],1.01
same,normalized growth,"S. cerevisiae deletion strains, locus YGR252W, strain gcn5, hits give low values",0.925
same,normalized growth,"S. cerevisiae deletion strains, locus YHR030C, strain SLT2, hits give low values",0.972
same,normalized growth,"S. cerevisiae deletion strains, locus YHR079C, strain IRE1 (second series), hits give low values",0.992
same,normalized growth,"S. cerevisiae deletion strains, locus YHR094C, strain hxt1, hits give low values",0.957
same,normalized growth,"S. cerevisiae deletion strains, locus YHR129C, strain ARP1, hits give low values",0.997
same,normalized growth,"S. cerevisiae deletion strains, locus YHR200W, strain rpn10, hits give low values",0.964
same,normalized growth,"S. cerevisiae deletion strains, locus YIL066C, strain RNR3, hits give low values",0.996
same,normalized growth,"S. cerevisiae deletion strains, locus YIL073C, strain SPO22, hits give low values",0.899
same,normalized growth,"S. cerevisiae deletion strains, locus YIL125W, strain kgd1, hits give low values",0.984
same,normalized growth,"S. cerevisiae deletion strains, locus YIR030C, strain dcg1, hits give low values",0.978
same,normalized growth,"S. cerevisiae deletion strains, locus YJL095W, strain BCK1, hits give low values",1.03
same,normalized growth,"S. cerevisiae deletion strains, locus YJL134W, strain LCB3, hits give low values",0.99
same,normalized growth,"S. cerevisiae deletion strains, locus YJL168C, strain set2, hits give low values",0.986
same,normalized growth,"S. cerevisiae deletion strains, locus YJL187C, strain SWE1 (second series), hits give low values",0.999
same,normalized growth,"S. cerevisiae deletion strains, locus YJR043C, strain POL32, hits give low values",0.952
same,normalized growth,[7],1.05
same,normalized growth,"S. cerevisiae deletion strains, locus YKL009W, strain mrt4, hits give low values",0.977
same,normalized growth,"S. cerevisiae deletion strains, locus YKL068W, hits give low values",0.975
same,normalized growth,"S. cerevisiae deletion strains, locus YKL085W, strain MDH1 (second series), hits give low values",0.995
same,normalized growth,"S. cerevisiae deletion strains, locus YKL085W, strain MDH1, hits give low values",0.995
same,normalized growth,"S. cerevisiae deletion strains, locus YKL190W, strain CNB1, hits give low values",0.998
same,normalized growth,"S. cerevisiae deletion strains, locus YKR001C, strain vps1, hits give low values",0.969
same,normalized growth,"S. cerevisiae deletion strains, locus YLR039C, strain RIC1, hits give low values",0.942
same,normalized growth,"S. cerevisiae deletion strains, locus YLR058C, strain SHM2, hits give low values",0.988
same,normalized growth,"S. cerevisiae deletion strains, locus YLR102C, strain apc9, hits give low values",0.98
same,normalized growth,"S. cerevisiae deletion strains, locus YLR262C, strain YPT6, hits give low values",0.982
same,normalized growth,"S. cerevisiae deletion strains, locus YLR268W, strain sec22, hits give low values",1
same,normalized growth,"S. cerevisiae deletion strains, locus YLR330W, strain CHS5, hits give low values",0.987
same,normalized growth,"S. cerevisiae deletion strains, locus YLR342W, strain FKS1 (second series), hits give low values",0.957
same,normalized growth,"S. cerevisiae deletion strains, locus YLR371W, strain rom2, hits give low values",0.968
same,normalized growth,"S. cerevisiae deletion strains, locus YLR418C, strain cdc73, hits give low values",1.02
same,normalized growth,"S. cerevisiae deletion strains, locus YML016C, strain PPZ1, hits give low values",0.99
same,normalized growth,"S. cerevisiae deletion strains, locus YML032C, strain rad52, hits give low values",0.951
same,normalized growth,"S. cerevisiae deletion strains, locus YML124C, strain tub3, hits give low values",0.976
same,normalized growth,"S. cerevisiae deletion strains, locus YMR078C, strain ctf18, hits give low values",0.968
same,normalized growth,"S. cerevisiae deletion strains, locus YMR223W, strain ubp8, hits give low values",0.951
same,normalized growth,[8],1.01
same,normalized growth,[9],0.955
same,normalized growth,"S. cerevisiae deletion strains, locus YNL067W, strain RPL9B, hits give low values",1
same,normalized growth,[10],0.99
same,normalized growth,[18],1.02
same,normalized growth,"S. cerevisiae deletion strains, locus YNL233W, strain BNI4, hits give low values",1.02
same,normalized growth,"S. cerevisiae deletion strains, locus YNL250W, strain rad50, hits give low values",0.973
same,normalized growth,"S. cerevisiae deletion strains, locus YNL271C, strain bni1, hits give low values",0.993
same,normalized growth,"S. cerevisiae deletion strains, locus YNL298W, strain CLA4, hits give low values",0.967
same,normalized growth,"S. cerevisiae deletion strains, locus YNL307C, strain MCK1, hits give low values",0.952
same,normalized growth,[14],0.979
same,normalized growth,"S. cerevisiae deletion strains, locus YNR052C, strain pop2, hits give low values",0.961
same,normalized growth,"S. cerevisiae deletion strains, locus YOL006C, strain TOP1, hits give low values",1.03
same,normalized growth,"S. cerevisiae deletion strains, locus YOL012C, strain htz1",1.06
same,normalized growth,"S. cerevisiae deletion strains, locus YOL147C, strain pex11, hits give low values",0.973
same,normalized growth,"S. cerevisiae deletion strains, locus YOR061W, strain CKA2, hits give low values",0.998
same,normalized growth,"S. cerevisiae deletion strains, locus YOR069W, strain VPS5, hits give low values",0.991
same,normalized growth,"S. cerevisiae deletion strains, locus YOR136W, strain idh2, hits give low values",0.96
same,normalized growth,"S. cerevisiae deletion strains, locus YOR144C, strain elg1, hits give low values",0.982
same,normalized growth,"S. cerevisiae deletion strains, locus YOR184W, strain ser1, hits give low values",0.93
same,normalized growth,"S. cerevisiae deletion strains, locus YOR316C, strain cot1, hits give low values",0.977
same,normalized growth,[17],1
same,normalized growth,[16],0.997
same,normalized growth,"S. cerevisiae deletion strains, locus YPR119W, strain clb2, hits give low values",0.989
same,normalized growth,"S. cerevisiae deletion strains, locus YPR141C, strain kar3, hits give low values",0.99
same,normalized growth,"S. cerevisiae deletion strains, locus YPR163C, strain tif3, hits give low values",0.96
same,normalized growth,"S. cerevisiae deletion strains, locus YPR167C, strain met16, hits give low values",0.98
same,normalized growth,"S. cerevisiae deletion strains, strain wtn01, hits give low values",1.01
same,normalized growth,"S. cerevisiae strains, strain wild type, hits give low values",0.989
